From PubChem BioAssay (NCATS) come the findings set out here.

Inconclusive results are not listed. Activity calls are given as the source filed them. Unless noted, calls come from the whole dose curve; as a rule, active = well fitted curve in the direction sought with a large enough effect; inconclusive = small, poorly fitted or top-dose-only effect, or another doubt; inactive = no such curve, though single readings can be large; an effect the other way counts as inactive or inconclusive.

A short description of assay [1]: AP1 Signaling Pathway (AID 357; active = well fitted curve in either direction with a large enough effect, not every such curve was filed as active;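 note: ME-180 reporter cells stimulated with EGF at its EC50 level; % is set by controls: 0 for no effect and ±100 for the full control effect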). Conditions: ME-180 AP-1-bla reporter, EGF-induced, beta-lactamase ratio, 5 h; at 7.69 µM (top of the series) unless noted. In outline:
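Titration-series screen for positive or negative modulators of EC50 EGF-induced signaling in ME-180 cells carrying an AP-1-driven beta-lactamase reporter. After 5 hours at 37 degrees Celsius, CCF4 460nm/530nm emission ratio gave %Activity; AC50 values derived.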

For assay [2], the target named is Cytochrome P450 1A2 (Homo sapiens) (UniProt P05177). Briefly: p450-cyp1a2 (AID 410; calls by dose curve; note: potency is the fitted concentration of half-maximal effect). In outline:
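20nM CYP1A2 with 100uM Luciferin-ME (at Km) in 100mM KPO4; compound preincubated 10 min, NADPH regeneration added, 60 min at room temperature. Luciferin quantified by luminescence after detection reagent; normalized to 57 uM furafylline.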

Assay [3] in a line: NFAT Signaling Pathway (AID 444; active = well fitted curve in either direction with a large enough effect, not every such curve was filed as active;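 note: carbachol stimulus at about its EC50 of 1 µM final; % is set by controls: 0 for no effect and ±100 for the full control effect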). Conditions: Jurkat NFAT-bla M1, carbachol, beta-lactamase ratio, 5 h; at 7.69 µM (top of the series) unless noted. The method, boiled down:
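Jurkat cells carrying an NFAT-driven β-lactamase reporter and co-transfected muscarinic M1 receptor were treated with compound plus carbachol (1 uM final, an EC50 level) for 5 h at 37 °C. CCF4 loading followed for 1 h at RT; 460/530 nm ratio gave %activity.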

A short description of assay [4]: Stat Signaling Pathway (AID 446; active = well fitted curve in either direction with a large enough effect, not every such curve was filed as active;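 note: ME-180 cervical cancer cells given 40 pM IL-6 alongside compound; SIE-controlled beta-lactamase reporter measured as 460/530 nm FRET emission ratio; % is set by controls: 0 for no effect and ±100 for the full control effect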). The following applies: ME-180 (cervical carcinoma) SIE beta-lactamase reporter, IL-6 stimulated, 5 h; at 7.69 µM (top of the series) unless noted. The method, boiled down:
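ME-180 SIE-bla cells; overnight plating; cpd + IL-6 40 pM, 5 h, 37 C; LiveBLAzer 2.5 h RT; 460/530 nm emission ratio. Normalized to 300 pM IL-6 and 125 nM JAK inhibitor controls.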

The target of assay [5] is Glucocorticoid receptor (Homo sapiens) (UniProt P04150). Briefly: GR-GFP Redistribution (AID 450;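 active = compounds whose dose series gives a full or clear partial fitted curve of increased nuclear translocation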; note: potency is the fitted concentration of half-maximal effect). Conditions: U2OS GR-GFP nuclear translocation, laser cytometry, 2 h.
Chain of Glucocorticoid receptor (Homo sapiens) (P04150 whole entry, looked up, the tested form may be a part): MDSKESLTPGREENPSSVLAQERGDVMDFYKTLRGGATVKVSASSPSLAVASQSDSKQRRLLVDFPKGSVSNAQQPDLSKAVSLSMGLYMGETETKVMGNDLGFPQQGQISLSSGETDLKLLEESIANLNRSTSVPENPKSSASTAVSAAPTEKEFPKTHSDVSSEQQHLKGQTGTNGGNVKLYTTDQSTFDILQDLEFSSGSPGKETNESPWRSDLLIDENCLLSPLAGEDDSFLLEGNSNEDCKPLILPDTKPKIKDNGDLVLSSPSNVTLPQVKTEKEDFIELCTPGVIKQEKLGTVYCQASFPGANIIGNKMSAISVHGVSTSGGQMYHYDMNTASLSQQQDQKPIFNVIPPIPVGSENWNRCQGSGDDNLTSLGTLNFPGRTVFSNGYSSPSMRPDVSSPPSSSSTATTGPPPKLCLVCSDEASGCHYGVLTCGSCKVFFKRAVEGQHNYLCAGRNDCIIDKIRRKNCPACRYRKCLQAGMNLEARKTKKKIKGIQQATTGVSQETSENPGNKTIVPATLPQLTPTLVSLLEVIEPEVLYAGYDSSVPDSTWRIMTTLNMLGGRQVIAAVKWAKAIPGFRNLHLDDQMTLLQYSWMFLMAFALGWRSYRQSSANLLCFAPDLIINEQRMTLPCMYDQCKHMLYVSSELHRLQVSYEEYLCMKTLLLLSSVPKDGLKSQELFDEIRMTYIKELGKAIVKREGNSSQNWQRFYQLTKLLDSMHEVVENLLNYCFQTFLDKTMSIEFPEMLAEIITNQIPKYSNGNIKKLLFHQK
For assay [6] the target is unchanged. The experiment in a line: GR-EFC Redistribution (AID 451; calls by dose curve; note: potency is the fitted concentration of half-maximal effect). Conditions: CHO-K1 GR-EFC translocation, beta-gal luminescence, 2 h. The method, boiled down: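 CHO-K1 cells stably expressing nuclear-localized β-gal enzyme acceptor and GR fused C-terminally to the enzyme donor fragment; ligand-driven nuclear translocation restores β-gal by complementation. Compounds titrated up to 46 uM final, 2 h at 37 °C; luminescence read.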

Assay [7] has as its target Mitogen-activated protein kinase 10 (Mus musculus) (UniProt Q61831). The experiment in a line: JNK3 AlphaScreen Assay (AID 530; active = well fitted curve in either direction with a large enough effect, not every such curve was filed as active;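 note: kinase came from lysate of stimulated human HepG2 cells; signal reports phosphorylation of biotinylated GST-cJun 1-79 at Ser73 with 10 µM ATP; % is set by controls: 0 for no effect and ±100 for the full control effect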). In outline:
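Inhibitors reduce antibody binding to phosphorylated biotin-cJun, lowering AlphaScreen luminescence. Lysates from HepG2 cells pre-activated by IL-1beta plus TNF-alpha supplied JNK3; compounds were titrated.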
A general note: Alpha assays give light when donor and acceptor beads are brought close together.

Assay [8] has as its target 3',5'-cyclic-AMP phosphodiesterase 4B (Homo sapiens) (UniProt Q07343). Briefly: qHTS Assay for Inhibitors of PDE-IV (AID 607; active = well fitted activation curve with a large enough effect in the main read-out, with a control signal flat, not every such curve was filed as active; note: % of control where 0% means no effect). The method, boiled down: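 ACTOne HEK293 cells carry a modified cAMP-gated CNG channel and express endogenous PDE4; plated 1000 cells/well, compounds up to 22.9 uM final. Membrane-potential dye fluorescence (ex 535/em 590) was read; parental cells received 10 uM forskolin + 100 uM RO 20-1724.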

A short description of assay [9]: qHTS Assay for Lipid Storage Modulators (AID 1519; calls by dose curve; note: potency is the fitted concentration of half-maximal effect). The following applies: Drosophila S3 cells, BODIPY lipid droplet/cell ratio, laser cytometry, cells loaded with oleic acid; for activity change, negative = inhibition: at 57.5 µM (top of the series). The method, boiled down: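 Cells seeded at 5,000 per well were treated with compounds over a concentration series and loaded with oleic acid (400 uM, as added). Lipid droplet fluorescence (488 nm excitation, 500-530 nm channel) was read by laser-scanning cytometry and normalized to 20 uM Triacsin C.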

Assay [10] concerns the target Dual specificity protein kinase CLK4 (Homo sapiens) (UniProt Q9HAZ1). The experiment in a line: qHTS Assay for Inhibitors of CDC-like Kinase 4 (Kinase-Glo Assay) (AID 1770). Note: % is set by controls: 0 for no effect and ±100 for the full control effect; nearly all actives have a fitted effect of over 65% in size. In outline:
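Luminescent ATP-depletion read-out (Kinase-Glo) after 4.5 h room-temperature reaction of Clk4 (25 nM final) with RS peptide (100 uM) and ATP (1 uM), pH 7.5 Tris buffer with MgCl2 and DTT.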
In general terms: qHTS replaces the single test concentration by a dilution series.

Assay [11] shares this target. Briefly: qHTS Assay for Inhibitors of CDC-like Kinase 4 (ADP-Glo Assay) (AID 1771). Note: % is set by controls: 0 for no effect and ±100 for the full control effect; nearly all actives have a fitted effect of over 70% in size. The method, boiled down:
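25 nM Clk4 with 100 uM RS repeat peptide and 1 uM ATP (final) in buffer with 2 mM MgCl2, 0.5 mM EGTA, 2.5 mM DTT, 0.01% Triton X-100; 1 h at room temperature; ADP-Glo luminescence for ADP formed.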

Assay [12] has the same target. The experiment in a line: qHTS Assay for Inhibitors of CDC-like Kinase 4 (ADP-FP Assay) (AID 1795).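 Note: recombinant human CLK4 phosphorylating RS repeat peptide at 1 µM ATP; % is set by controls: 0 for no effect and ±100 for the full control effect; nearly all actives have a fitted effect of over 60% in size.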 In outline:
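Kinase activity was measured as ADP production using Transcreener orange tracer (4 nM) and ADP antibody (1 ug/mL) fluorescence polarization, with ADP calculated from a calibration curve. The 1 h reaction contained 6.25 nM Clk4, 1 uM ATP and 100 uM RS peptide at pH 7.5 with Mg2+.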

Assay [13] has as its target Ubiquitin carboxyl-terminal hydrolase 1 (Homo sapiens) (UniProt O94782). The experiment in a line: Inhibitors of USP1/UAF1: Pilot qHTS (AID 504865).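 Note: rhodamine fluorescence freed from ubiquitin-rhodamine substrate followed over time; top concentration of the series differs between compounds; % is set by controls: 0 for no effect and ±100 for the full control effect; nearly all actives have a fitted effect of over 35% in size.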 In outline: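 Deubiquitinase activity followed as kinetic rhodamine fluorescence release from 150 nM Ub-Rho. 1 nM USP1/UAF1 with compound, after 15 min room-temperature preincubation, in HEPES pH 7.8 buffer containing TCEP, EDTA, BSA and Tween-20.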

Assay [14] in a line: Primary qHTS for small molecule stabilizers of the endoplasmic reticulum resident proteome: Secreted ER Calcium Modulated Protein (SERCaMP) assay (AID 1508630). Note: % is set by controls: 0 for no effect and ±100 for the full control effect. The method, boiled down: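 GLuc-SERCaMP-expressing SH-SY5Y cells, pretreated 16 h with compound, are challenged with thapsigargin to empty ER calcium stores; after 4 h, coelenterazine is added directly to the medium and luminescence is imaged.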

In assay [15] the target is Cytochrome P450 3A4 (Homo sapiens) (UniProt P08684). Briefly: qHTS Assay for Activators of Cytochrome P450 3A4 (AID 885). Note: nearly all actives have a fitted effect of over 65% in size. The method, boiled down: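 20nM CYP3A4 + 25uM Luciferin-PPXE (=KM), 200mM KPO4; cpd 10 min RT; NADPH regen, 60 min RT; stop w/ detection buffer, 20 min; luminescence. Normalized to 57 uM ketoconazole.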
Chain of Cytochrome P450 3A4 (Homo sapiens) (P08684 whole entry, looked up): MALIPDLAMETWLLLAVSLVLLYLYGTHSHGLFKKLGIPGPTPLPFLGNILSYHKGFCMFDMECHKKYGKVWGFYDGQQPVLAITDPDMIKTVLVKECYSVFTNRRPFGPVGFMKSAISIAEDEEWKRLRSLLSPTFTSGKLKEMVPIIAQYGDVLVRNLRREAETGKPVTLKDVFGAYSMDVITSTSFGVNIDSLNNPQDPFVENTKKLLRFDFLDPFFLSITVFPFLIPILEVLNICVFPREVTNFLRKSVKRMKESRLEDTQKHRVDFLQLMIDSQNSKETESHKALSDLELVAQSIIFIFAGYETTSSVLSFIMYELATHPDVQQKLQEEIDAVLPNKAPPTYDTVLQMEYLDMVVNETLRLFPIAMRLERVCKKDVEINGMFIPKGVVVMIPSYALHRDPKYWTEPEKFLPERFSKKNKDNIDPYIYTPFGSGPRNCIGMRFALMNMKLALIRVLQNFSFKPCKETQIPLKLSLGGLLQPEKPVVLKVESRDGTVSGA
For assay [16] the target is unchanged. The experiment in a line: qHTS Assay for Inhibitors and Substrates of Cytochrome P450 3A4 (AID 884). Note: potency is the fitted concentration of half-maximal effect; nearly all actives have a fitted effect of over 50% in size. The method, boiled down:
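20 nM human CYP3A4 with 25 uM Luciferin-PPXE (at KM) in 200 mM KPO4, preincubated 10 min with compound; NADPH regeneration started a 60 min RT reaction. Luciferin detected by luminescence, normalized to 57 uM ketoconazole as full inhibition.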

Assay [17] has as its target Lysosomal acid glucosylceramidase (Homo sapiens) (UniProt P04062). Briefly: Glucocerebrosidase-p2 (AID 348; in the data active = potency below about 10 µM; note: potency is the fitted concentration of half-maximal effect). The following applies: purified GBA, blue fluorogenic substrate, 40 min. In outline:
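Compounds titrated from 0.6 nM upwards against 0.2 nM enzyme in pH 5.9 citric acid/KH2PO4, taurocholate, tween-20; blue fluorogenic substrate 80 uM, 40 min room temperature, stopped and read Ex 365/Em 440 for AC50.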

Setting [18] is: measured here: cell count channel max response.
The mark [19] stands for this setting: measured here: lipid channel max response.

Chain of Ubiquitin carboxyl-terminal hydrolase 1 (Homo sapiens) (O94782 whole entry, looked up): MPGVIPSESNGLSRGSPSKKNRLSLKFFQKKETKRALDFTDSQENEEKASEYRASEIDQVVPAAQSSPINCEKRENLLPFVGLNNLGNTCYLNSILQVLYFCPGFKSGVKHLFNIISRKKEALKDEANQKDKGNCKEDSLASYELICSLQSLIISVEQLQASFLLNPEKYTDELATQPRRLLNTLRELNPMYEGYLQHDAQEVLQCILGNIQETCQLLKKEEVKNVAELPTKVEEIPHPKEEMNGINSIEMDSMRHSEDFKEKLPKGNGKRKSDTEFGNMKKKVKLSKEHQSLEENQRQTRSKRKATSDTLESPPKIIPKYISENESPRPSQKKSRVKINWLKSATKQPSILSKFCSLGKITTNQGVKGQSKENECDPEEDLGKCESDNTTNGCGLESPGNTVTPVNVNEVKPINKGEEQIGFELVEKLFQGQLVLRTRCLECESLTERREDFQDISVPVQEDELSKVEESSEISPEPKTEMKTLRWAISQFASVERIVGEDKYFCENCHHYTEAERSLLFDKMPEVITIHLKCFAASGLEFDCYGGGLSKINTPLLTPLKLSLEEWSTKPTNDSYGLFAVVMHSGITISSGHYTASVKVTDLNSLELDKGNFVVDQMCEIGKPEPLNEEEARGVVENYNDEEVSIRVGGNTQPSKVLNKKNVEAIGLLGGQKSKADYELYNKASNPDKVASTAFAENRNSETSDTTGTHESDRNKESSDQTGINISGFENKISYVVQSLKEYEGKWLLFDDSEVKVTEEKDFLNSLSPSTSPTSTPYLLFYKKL
Chain of Cytochrome P450 1A2 (Homo sapiens) (P05177 whole entry, looked up): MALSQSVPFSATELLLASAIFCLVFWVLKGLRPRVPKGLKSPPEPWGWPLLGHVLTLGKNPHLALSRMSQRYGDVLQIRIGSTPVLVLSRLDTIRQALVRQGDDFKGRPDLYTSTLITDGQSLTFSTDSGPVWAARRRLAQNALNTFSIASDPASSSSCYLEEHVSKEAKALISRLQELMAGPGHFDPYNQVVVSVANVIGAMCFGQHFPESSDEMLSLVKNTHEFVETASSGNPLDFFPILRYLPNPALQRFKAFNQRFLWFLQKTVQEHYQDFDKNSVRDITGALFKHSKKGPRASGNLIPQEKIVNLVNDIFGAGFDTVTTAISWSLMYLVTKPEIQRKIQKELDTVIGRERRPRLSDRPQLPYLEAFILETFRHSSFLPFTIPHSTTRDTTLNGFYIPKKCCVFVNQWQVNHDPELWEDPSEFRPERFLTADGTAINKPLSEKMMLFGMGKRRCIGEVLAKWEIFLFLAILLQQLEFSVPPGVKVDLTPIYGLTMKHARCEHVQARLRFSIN
Chain of 3',5'-cyclic-AMP phosphodiesterase 4B (Homo sapiens) (Q07343 whole entry, looked up): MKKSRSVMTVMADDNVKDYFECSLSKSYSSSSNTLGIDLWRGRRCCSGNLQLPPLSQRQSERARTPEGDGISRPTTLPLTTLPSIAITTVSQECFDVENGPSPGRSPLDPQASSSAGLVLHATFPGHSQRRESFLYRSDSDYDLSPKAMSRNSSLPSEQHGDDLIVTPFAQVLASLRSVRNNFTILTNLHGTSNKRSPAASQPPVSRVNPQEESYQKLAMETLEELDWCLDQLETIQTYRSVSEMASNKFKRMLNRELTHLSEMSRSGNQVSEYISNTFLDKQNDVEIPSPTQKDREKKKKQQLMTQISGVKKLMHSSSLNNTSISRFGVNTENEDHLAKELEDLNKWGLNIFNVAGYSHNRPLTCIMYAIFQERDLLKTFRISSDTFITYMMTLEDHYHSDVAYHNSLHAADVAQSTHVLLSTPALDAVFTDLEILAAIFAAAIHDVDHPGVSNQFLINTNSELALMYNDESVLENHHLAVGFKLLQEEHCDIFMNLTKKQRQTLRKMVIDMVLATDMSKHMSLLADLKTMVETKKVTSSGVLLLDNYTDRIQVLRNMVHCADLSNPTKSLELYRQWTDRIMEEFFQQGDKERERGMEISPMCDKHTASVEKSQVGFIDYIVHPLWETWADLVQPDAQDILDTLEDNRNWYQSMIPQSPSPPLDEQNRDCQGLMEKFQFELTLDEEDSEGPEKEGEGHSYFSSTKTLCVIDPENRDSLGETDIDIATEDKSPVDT
Chain of Dual specificity protein kinase CLK4 (Homo sapiens) (Q9HAZ1 whole entry, looked up): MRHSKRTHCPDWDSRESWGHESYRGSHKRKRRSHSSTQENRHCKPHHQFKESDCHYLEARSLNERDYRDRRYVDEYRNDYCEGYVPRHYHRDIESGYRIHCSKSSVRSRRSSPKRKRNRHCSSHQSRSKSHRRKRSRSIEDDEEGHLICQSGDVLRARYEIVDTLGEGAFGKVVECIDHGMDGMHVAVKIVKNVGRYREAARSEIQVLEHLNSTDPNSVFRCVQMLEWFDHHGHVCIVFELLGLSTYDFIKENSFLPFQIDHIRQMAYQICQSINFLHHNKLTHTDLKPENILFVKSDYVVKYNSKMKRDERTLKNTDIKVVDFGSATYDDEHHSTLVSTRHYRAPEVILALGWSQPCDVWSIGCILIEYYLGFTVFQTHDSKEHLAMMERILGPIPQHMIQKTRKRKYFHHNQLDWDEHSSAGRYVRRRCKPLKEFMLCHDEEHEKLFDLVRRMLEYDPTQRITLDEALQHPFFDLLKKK
Chain of Lysosomal acid glucosylceramidase (Homo sapiens) (P04062 whole entry, looked up): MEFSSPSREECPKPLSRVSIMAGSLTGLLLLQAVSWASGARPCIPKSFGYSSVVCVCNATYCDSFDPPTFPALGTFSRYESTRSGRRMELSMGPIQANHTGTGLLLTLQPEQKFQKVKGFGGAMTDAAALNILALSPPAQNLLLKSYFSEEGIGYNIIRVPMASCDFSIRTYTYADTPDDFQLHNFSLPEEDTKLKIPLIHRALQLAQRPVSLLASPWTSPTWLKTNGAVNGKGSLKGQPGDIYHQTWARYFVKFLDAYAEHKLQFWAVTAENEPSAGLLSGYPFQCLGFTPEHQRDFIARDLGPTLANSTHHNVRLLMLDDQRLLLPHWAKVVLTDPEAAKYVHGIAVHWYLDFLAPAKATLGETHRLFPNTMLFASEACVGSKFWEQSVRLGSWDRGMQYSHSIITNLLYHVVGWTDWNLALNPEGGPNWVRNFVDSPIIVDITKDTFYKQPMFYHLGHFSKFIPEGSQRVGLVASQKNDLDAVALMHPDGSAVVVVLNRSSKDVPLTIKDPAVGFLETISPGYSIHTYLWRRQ

Turning to `O=c1cnc2cnc(Oc3cccc(Cl)c3)nc2n1C[C@H]1CCCO1`, the activity change, negative = inhibition is -1.71% (inactive) in assay [1], 1.72% (inactive) in assay [3] and 5.57% (inactive) in assay [9]. In addition, the Potency is 5.01 µM (active) in assay [2], > 9.22 µM (inactive) in [5] and > 46 µM (inactive) in assay [6]. Besides, the activity, negative = inhibition in assay [4] was -13.3% (inactive). In addition, the compound was classed as inactive in assay [7]. In addition, the Potency entry in [8], in assay [10], in [11], in assay [12], in assay [13] and in assay [14] was “inactive” each time. Besides, the figures for the max response in [9] (setting [18]) and in assay [9] (setting [19]) were 22.7% and 29.8%, respectively.

Consider `CN1CCN(c2ncc3ncc(=O)n(C[C@H]4CCCO4)c3n2)CC1`, for which the activity change, negative = inhibition was -9.63% (inactive) in assay [1] and 6.86% (inactive) in assay [9]. Moreover, the Potency in [2] is 10 µM (active); in assay [5], > 9.22 µM (inactive); in [6] it was > 46 µM (inactive). For the same compound, the activity, negative = inhibition in assay [4] was -20.2% (inactive). Moreover, in [7], the compound was called inactive. Besides, the Potency result in assay [8], in [10], in [11], in assay [12], in [13] and in assay [14] was “inactive” throughout. In addition, the max response in assay [9] (setting [18]) amounted to 7.9%; in assay [9] (setting [19]), 13.9%.

Regarding `O=c1c(-c2ccc(F)cc2)nc2cnc(Nc3ccccc3)nc2n1C[C@H]1CCCO1`, in assay [1], the activity change, negative = inhibition was -19.3% (inactive). Moreover, the Potency in assay [2] was 2 µM (active); in assay [5], > 9.22 µM (inactive); in assay [6], > 46 µM (inactive); in assay [9], 3.55 µM (active). Also, in assay [7], the compound was called inactive. Besides, the Potency entry in assay [8], in assay [15], in assay [10], in assay [11], in [12] and in assay [13] was “inactive” in each case. For the same compound, the Potency entry in assay [14] is “inactive”. For the same compound, the max response in assay [9] (setting [18]) was -27.1%; in assay [9] (setting [19]), -76%.

In the case of `COc1ccc(Oc2ncc3nc(C)c(=O)n(-c4ccccc4)c3n2)cc1`, the activity change, negative = inhibition in assay [1] is -15.8% (inactive); in [3], -10.3% (inactive); in [9], 6.06% (inactive). Besides, the Potency in assay [2] was 7.94 µM (active); in assay [5], > 9.22 µM (inactive); in assay [6] it was > 46 µM (inactive); in [16], 5.01 µM (active). Further, in [4], the activity, negative = inhibition was -5.69% (inactive). In addition, the outcome in [7] was inactive. Also, the Potency entry in [8], in [10], in [11], in assay [12], in [13] and in assay [14] was “inactive” in each case. The max response in assay [9] (setting [18]) amounted to 10.7%; in assay [9] (setting [19]), 17.1%.

`COCCn1c(=O)c(C)nc2cnc(N(C)C)nc21`: the activity change, negative = inhibition was 3.65% (inactive) in assay [1], 13.3% (inactive) in assay [3] and 4.96% (inactive) in assay [9]. In addition, the Potency was 3.98 µM (active) in [2], > 9.22 µM (inactive) in assay [5] and > 46 µM (inactive) in assay [6]. Moreover, the activity, negative = inhibition in assay [4] was -5.78% (inactive). The compound was called inactive in assay [7]. Besides, the Potency result in assay [8], in assay [10], in assay [11], in [12] and in assay [14] was “inactive” throughout. In addition, the max response in [9] (setting [18]) was 17.2%; in assay [9] (setting [19]), 22.8%.

For `Cc1noc(C)c1-c1cncnc1NCCN1CCOCC1`, the Potency in assay [17] was > 11.4 µM (inactive); in assay [5], > 46 µM (inactive); in assay [6], > 46 µM (inactive); in assay [16] it was 6.31 µM (active). Further, the activity change, negative = inhibition in assay [3] is -5.64% (inactive); in assay [9], 3.95% (inactive). Besides, the activity, negative = inhibition in [4] was -2.23% (inactive). In addition, the compound was classed as inactive in [7]. In addition, the Potency entry in assay [8], in assay [15], in assay [10], in [11], in assay [12] and in assay [13] was “inactive” throughout. Also, the Potency entry in assay [14] is “inactive”. Further, the max response is 12.2% in [9] (setting [18]) and 14.6% in [9] (setting [19]).
